HPGD inh: blocks human HPGD enzyme activity; P15428; purified HPGD, NADH fluorescence kinetic, PGE2 substrate; Potency, µM, actives largely listed as inhibitors; 150,000 compounds, 4.3% hits; AID 894
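NADH formation kinetics: reaction with 30 uM PGE2 and 1 mM NAD+ (final), 20 nM enzyme, Tris-HCl pH 8 with Tween 20, after 15 min compound preincubation at room temperature. Fluorescence change, last versus first of five reads.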
PNC assembly inh: inhibitors of perinucleolar compartment assembly. PC3M PTB-GFP, PNC prevalence imaging, 16 h; stronger effect = lower value. activity change (PNC), negative = inhibition, % at 10 µM. 140,000 compounds, 3.1% hits. AID 2417;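 active means readout at or below -70, meaning at least 70% loss of cells showing the perinucleolar compartment, a nuclear body marking cancer cells; inconclusive means readout between -30 and a set limit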
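Compounds are pinned in duplicate onto adhered PC3M cells stably expressing GFP-tagged PTB and incubated 16 h at 37 C. Cells are then fixed, nuclei stained with Hoechst, and PNC-positive cells counted.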
ALDH1A1 block: blocks purified human ALDH1A1 activity; 220,000 compounds, 7.3% hits; P00352; AID 1030; Potency, µM (titrated, usually from 75.3 µM), actives largely listed as inhibitors; Purified ALDH1A1, NADH fluorescence, propionaldehyde substrate
Target sequence (P00352 whole entry, looked up): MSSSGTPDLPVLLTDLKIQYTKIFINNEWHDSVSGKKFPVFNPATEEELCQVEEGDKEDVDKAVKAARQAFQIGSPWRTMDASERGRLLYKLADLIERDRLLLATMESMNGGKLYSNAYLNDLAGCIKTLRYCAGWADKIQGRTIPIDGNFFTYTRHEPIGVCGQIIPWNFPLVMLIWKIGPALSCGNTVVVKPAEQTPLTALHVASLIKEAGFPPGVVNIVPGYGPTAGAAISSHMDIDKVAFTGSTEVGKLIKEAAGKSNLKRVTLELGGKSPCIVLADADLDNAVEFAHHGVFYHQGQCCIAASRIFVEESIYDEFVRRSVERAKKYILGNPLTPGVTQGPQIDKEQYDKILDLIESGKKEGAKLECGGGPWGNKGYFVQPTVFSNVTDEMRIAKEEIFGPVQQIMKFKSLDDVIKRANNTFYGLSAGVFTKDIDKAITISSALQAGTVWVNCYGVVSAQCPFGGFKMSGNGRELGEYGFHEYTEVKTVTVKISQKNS
Numbers stand for hits; 0 = inactive; ? = inconclusive; - = not tested or not shown; [ ] = remark or other dose. Shown are actives, neighbours in structure and some others; about 11% of the full set was active somewhere. Unless noted, the call rests on the fitted dose curve; in most records, active means well fitted inhibition curve with a large enough effect (not every such curve was filed as active); inconclusive means small, poorly fitted or top-dose-only effect, or another doubt; inactive means no such curve, though single readings can be large or run the other way.

SMILES	HPGD inh	PNC assembly inh	ALDH1A1 block
CN1CCN(c2ccc(NC(=O)c3ccc(-c4cccc([N+](=O)[O-])c4)o3)cc2)CC1	-	-	0
O=C(Nc1ccccc1)N1CC[C@@]2(CCCN(C(=O)c3cc(C(F)(F)F)cc(C(F)(F)F)c3)C2)C1	0	-	0
c1ccc(Cn2nnnc2CN2CCN(c3ncccn3)CC2)cc1	0	0	11.2µM
O=c1cc(CO)oc(C(Nc2ccccn2)c2cccc(F)c2)c1O (stereo not drawn)	0	0	32µM
COc1ccc(/C(C)=C2\SC(=S)N(CCC(=O)O)C2=O)cc1	0	0	0
O=C(Oc1ccccc1)N1CCC2(CC1)CCN(c1ncccn1)CC2	0	-	?
COc1ccc(NC(=O)c2ccc(Cl)nc2)cc1S(=O)(=O)N1CCCCC1	-	-	0
CN(C)CCCNC(=O)c1ccc(Cc2nc3ccccc3[nH]2)cc1	0	-	0
CC1CCN(S(=O)(=O)c2ccc3c(c2)N(CC(=O)NCc2cccnc2)C(=O)CS3)CC1	0	0	0
CC1CCC(NC(=O)Cn2c(=O)[nH]c3ccsc3c2=O)CC1 (stereo not drawn)	0	0	0
CC1=C(C(=O)OCC2CCCO2)C(c2ccc(Cl)cc2)NC(=O)N1 (stereo not drawn)	-	-	0
CCOc1cc(N2CCOCC2)c(OCC)cc1NC(=O)CSc1ncn[nH]1	-	-	0
CC#CCN1c2ccccc2[C@]23C[C@@H](C(=O)OC)N(S(=O)(=O)c4ccc(C)cc4)C2=NC(C(=O)OC)=C(C(=O)OC)[C@H]13	0	-	0[13.5 µM]
CCOc1cccc(CNc2ccc(O)cc2)c1OCc1ccc(Cl)cc1	0	0	2.2µM
COc1ccccc1-n1cc(C(=O)c2cc(Cl)ccc2O)cc(C#N)c1=O	-	-	0
C=CCn1c2ccccc2c2nnc(SCC(=O)Nc3c(C)n(C)n(-c4ccccc4)c3=O)nc21	0	0	0
Cc1ccc(C)c(SCC(=O)NCc2ccco2)c1	7.94µM	0	?
O=C(/C=C/c1ccc(F)cc1)NC(Cc1c[nH]c2ccccc12)C(=O)O (stereo not drawn)	-	-	0
CCn1c(-c2ccc(-c3ccccc3)cc2)c[nH]c1=S	?	0	?
O=C(c1cn[nH]c1)c1cc(F)ccc1O	0	0	?
CNC(=S)N1N=C(c2ccc(OC)cc2)CC1c1ccc(N(C)C)cc1 (stereo not drawn)	0	0	0
CC(C)(C)C(=O)n1nc(-c2ccccc2)oc1=O	?	-109	0
CC1(NC(=O)CC[N+](C)(C)CCO)CS(=O)(=O)CC1S(=O)(=O)[O-] (stereo not drawn)	0	0	0
O=C(NC1CCCCC1)Sc1ccc(Cl)cc1	8.9µM	0	?
Cc1ccc(C)c(S(=O)(=O)Nc2ccc(O)cc2)c1	0	0	?
SMILES	HPGD inh	PNC assembly inh	ALDH1A1 block
Cc1ccc(S(=O)(=O)N2CCCCC2)c(C)c1NS(C)(=O)=O	-	-	0
O=C(CN1C(=O)C(=O)N(C2CCCC2)C1=O)Nc1ccc(N2CCOCC2)cc1	-	-	0
N#Cc1cccc(-c2cc(-n3ccnc3)ncn2)c1	0	-	0
CC(=O)NC1C(=O)N=C(SCC(=O)Nc2sc3c(c2C#N)CCCCCC3)NC1=O (stereo not drawn)	-	-	40µM
CC(C)c1ccccc1-n1cc[nH]c1=S	-	-	10µM
O=C(c1ccco1)N1CCN(C(c2ccc(Cl)cc2)c2nnnn2CC2CCCO2)CC1 (stereo not drawn)	0	0	?
CN(C(=O)c1ccccc1Cl)c1ccccc1	0	0	0
CC(C)(C)OC(=O)N1CCC[C@H]1c1nnc(SCc2ccccc2Cl)o1	0	-114	0
O=C(Nc1cccc(C2OCCCO2)c1)c1cccs1	0	0	0
Cc1ccc(CCP(=O)(O)CN2CCCCC2)cn1	0	-	0
CCC(=O)Nc1cccc(NC(=O)CSc2nnnn2Cc2ccccc2)c1	0	0	20µM
Cc1ccc(C(=O)N/C(=C/C=C\c2ccccc2)C(=O)NCc2ccco2)cc1	?	0	0
COc1cc(OC)c(-c2nn3c(-c4ccncc4)nnc3s2)cc1OC	0	-136	0
CCN(CC)c1ccc(-n2c(C)cc(C=O)c2C)cc1	0	0	10µM
CC1=CCC2CC1C2(C)C (stereo not drawn)	0	-	0
COC(=O)C/C=C\[C@@H](C)[C@@H](/C=N\OCC[C@@H]1C=C[C@H](OC(C)=O)[C@H](COC(C)=O)O1)OC	-	-	0[13.5 µM]
O=C(/C=C/NNC(=O)c1ccccc1)c1ccccc1	0	?	0
S=c1[nH]ncn1/N=C/c1ccccc1	0	0	0
O=C(CCCc1nc2ccccc2s1)NCc1cccnc1	-	-	0
C=CCOc1ccc2nnc(C)n2n1	0	0	?
COc1ccc(OC)c(C2C(C#N)=C(N)Oc3cc(C)[nH]c(=O)c32)c1 (stereo not drawn)	0	0	0
O=C(O)c1ccc(N2C(=O)C3C4c5ccccc5C(Br)(c5ccccc54)C3C2=O)cc1 (stereo not drawn)	-	-	0
c1ccc2sc(SN3CCOCC3)nc2c1	14µM	?	4µM
CC(=O)N(C)Cc1ccc(C(=O)CCl)cc1	-	-	0.71µM
CC(=O)OCc1c(C(F)(F)F)nn(C)c1Oc1ccccc1	0	0	0
SMILES	HPGD inh	PNC assembly inh	ALDH1A1 block
COc1ccc(Oc2ccc(N/C=C3\CCCC3=O)cc2)cc1	0	0	?
COC(=O)CC1Oc2ccc(C)cc2NC1=O (stereo not drawn)	0	?	0
Cn1cc[nH]c1=S	0	0	0
CC1(C)CC(=O)C2=C(C1)N(c1ccc(F)cc1)C(=O)C2(NC(=O)c1ccccc1F)C(F)(F)F (stereo not drawn)	0	0	0
CCCOC(=O)c1ccc(NC(=O)C(CC)CC)cc1	0	0	?
COc1ccc(CNn2c(-c3cccs3)nc3ccccc3c2=O)cc1OC	-	-	25.1µM
CCCCN(C)C1=CC2=CC(=C(C#N)C#N)CCC2CC1 (stereo not drawn)	0	-83	?
O=C(CN1CCOCC1)Nc1nc(-c2ccc3c(c2)CCN3S(=O)(=O)c2ccccc2)cs1	0	0	0
NCC(=O)O	0	-	0
COc1ccc(N(C(C)C(=O)N2CCC(Cc3ccccc3)CC2)S(C)(=O)=O)cc1 (stereo not drawn)	-	-	0
Fc1ccccc1CSc1ncn[nH]1	0	-100	0
Cc1nc2ccccc2n1CC(=O)NCc1ccccc1	0	-103	0
Nc1nc2ccccc2n1C(=O)CCc1ccccc1	0	-86.7	0
O=C(NCc1cccs1)C1CC1	-	-	0
Cc1ccc(C2C(C(=O)c3sc(C)nc3C)=C(O)C(=O)N2CCN2CCOCC2)o1 (stereo not drawn)	0	0	?
COC(=O)c1ccccc1NC(=O)CSc1nnc(-c2ccc(C)cc2)o1	0	0	0
O=C(CSc1ncnc2c1oc1ccccc12)Nc1ccccc1C(F)(F)F	?	0	0
COc1ccccc1CNC(=O)C(C)c1ccc([N+](=O)[O-])cc1 (stereo not drawn)	-	-	0
C=C[C@]1(C)Cc2occ(C)c2C[C@H]1C(=C)C(=O)O	0	-	11.2µM
O=C(Oc1ccc2c(c1)OCO2)c1ccc(F)cc1Cl	?	-109	0
Cc1c(I)c(=O)n(-c2ccccc2)n1C	0	-	0
CCOc1ccc(Nc2nnc(Cc3ccc(OC)cc3)c(=O)[nH]2)cc1	-	-	0
CC1=C(n2nnc([N+](=O)[O-])n2)C(c2cccnc2)C(C#N)=C(N)O1 (stereo not drawn)	0	0	1.1µM
Fc1ccc(NC(=S)NCc2cccnc2)cc1	-	-	0
O=C(N/N=C/c1coc2ccccc2c1=O)c1cn(-c2ccccc2)nc1-c1ccccc1	0	0	3.2µM

Screening results (PubChem BioAssay)
